Laboratory results from PubChem BioAssay (NCATS).
Records with an inconclusive call do not appear. The source made the active and inactive calls. The call rests on the fitted dose curve; in most records, active means well fitted inhibition curve with a large enough effect; inconclusive means small, poorly fitted or top-dose-only effect; inactive means no such curve, though single readings can be large or run the other way.

test system: Zika virus NS2B-NS3 protease (unlinked complex); assay: Primary screen GU Rhodamine qHTS for Zika virus inhibitors: Unlinked NS2B-NS3 protease assay (AID 1347159); conditions: Recombinant ZIKV NS2B-NS3 protease, Rhodamine110 substrate fluorescence; series mostly up to 107 µM; activity change, negative = inhibition: at the top concentration; further: nearly all actives have a fitted effect of over 60% in size
Outline: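 Compounds, tested up to 114 microM, were incubated for 15 minutes with 25 nM unlinked NS2B-NS3 protease at pH 8.0. Cleavage of 1.5 microM Rhodamine110 substrate was then followed by fluorescence for 15 minutes.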
On the % scale 0 is the no-effect control and ±100 the full control effect; potency means the concentration at half of the fitted maximal effect.

| SMILES | activity change, negative = inhibition | Potency |
| --- | --- | --- |
| N#Cc1cccc(C(=O)Nc2cc(-c3ccccc3)nn2-c2ccccc2)c1 | 14.2% (inactive) |  |
| CCC(C)C(=O)Oc1cc(C)ccc1C1(COC(=O)C(C)C)CO1 (centres undefined) | 0.337% (inactive) |  |
| O=C(O)CSc1cc(NS(=O)(=O)c2ccc(Br)cc2)c2ccccc2c1O |  | 3.16 µM (active) |
| Cc1cc(OCCCS(C)(=O)=O)cc(C)c1-c1cccc(COc2ccc(C3=CC(=O)NS3=O)cc2)c1 (centres undefined) |  | 3.55 µM (active) |
| COc1cc(CCc2ccc(OCC=C(C)C)cc2)cc(OC)c1OC | -3.4% (inactive) |  |
| Cc1c(OCc2cccc(-c3ccc(C(=O)O)cc3)c2)cc2c(c1C)C(=O)C(C1CCCC1)C2 (centres undefined) |  | 1.78 µM (active) |
| O=C(Nc1ccn(Cc2ccc(O)cc2C(F)(F)F)n1)c1c(F)cccc1F | -14.3% (inactive) |  |
| COc1ccc(S(=O)(=O)Nc2cc(Cl)cc(Cl)c2OC)cc1N1CCNCC1 | 24.9% (inactive) |  |
| C=C1CCC[C@]2(C)CC/C(=C(/CO)C(=O)OC)C[C@@H]12 |  | 20 µM (active) |
| Cc1cccc(-c2[nH]ncc2-c2ccc(F)c(-c3cnn(CCO)c3)c2)n1 | 12.8% (inactive) |  |
| CC/C(C)=C/C(=O)OC1C(OC2(C)CCC3C(C4C(C)CCC42)C3(C)C)OC(C)C(O)C1O (centres undefined) |  | 14.1 µM (active) |
| O=C(N[C@H](Cc1cscn1)C(=O)N[C@@H](CC1CCCCC1)[C@@H](O)[C@@H](O)C1CC1)c1nc2ccccc2[nH]1 | 9.52% (inactive) |  |
| O=C1C[C@]23C=CCN4CCC5c6cc7c(cc6N1[C@@]5(CC2)C43)OCO7 (some centres undefined) | -11.9% (inactive) |  |
| CC[C@@H](Nc1c(Nc2cccc(C(=O)N(C)C)c2O)c(=O)c1=O)c1cc(C(C)C)co1 |  | 22.4 µM (active) |
| COc1cc2c(c(OC)c1CC=C(C)C)C[C@H](c1ccc(O)c(CC=C(C)C)c1O)CO2 |  | 17.8 µM (active) |
| CCc1c(Cl)c(O)c(Cl)c(O)c1C(=O)O[C@H]1[C@H](O)[C@H](OC)[C@H](OC/C2=C\C=C\C[C@H](O)/C(C)=C\[C@H](CC)[C@@H](O[C@@H]3OC(C)(C)[C@@H](OC(=O)C(C)C)[C@H](O)[C@@H]3O)/C(C)=C/C(C)=C/C[C@@H]([C@@H](C)O)OC2=O)O[C@@H]1C |  | 11.2 µM (active) |
| C[C@@H]1CC[C@@]23CC[C@]4(C)[C@@](C=CC5[C@@]6(C)CC[C@H](O)C(C)(C)C6CC[C@]54C)(OC2=O)C3[C@H]1C (some centres undefined) |  | 6.31 µM (active) |
| COc1ccnc(CS(=O)c2nc3cc(OC(F)F)ccc3[nH]2)c1OC (centres undefined) | 0% (inactive) |  |
| Cn1cc(C2=C(c3coc4ccccc34)C(=O)NC2=O)c2cc(Br)ccc21 |  | 25.1 µM (active) |
| C#Cc1cccc(Nc2nc3cc(C(=O)O)ccc3c3cncnc23)c1 |  | 11.2 µM (active) |

| SMILES | activity change, negative = inhibition | Potency |
| --- | --- | --- |
| C=CC(C)(C)C12CC3C(=O)N4C(CC5(C(C)(C)C=C)c6ccccc6NC45)C(=O)N3C1Nc1ccccc12 (centres undefined) | -14.3% [at 57.1 µM] (inactive) |  |
| Cc1ccc(C)c(-c2cc(C(F)(F)F)nn2-c2ccc(S(N)(=O)=O)cc2)c1 | 0% (inactive) |  |
| C=C(CCC1C(C)(O)CCC2C(C)(C)C(O)CCC12C)C(O)CO (centres undefined) |  | 39.8 µM (active) |
| CCC/C=C/c1cc2c(C=O)c(O)c(CC=C(C)C)cc2o1 |  | 7.94 µM (active) |
| CC(=O)[C@H]1CC[C@H]2[C@@H]3CC=C4C[C@@H](OS(=O)(=O)O)CC[C@]4(C)[C@H]3CC[C@]12C |  | 17.8 µM (active) |
| O=C(Nc1ccc(Cl)cc1)Nc1cccc(-c2cccc(N3CCCC3)n2)c1 | 0% (inactive) |  |
| COc1ccc(C2=NC(c3ccc(Cl)cc3)C(c3ccc(Cl)cc3)N2C(=O)N2CCNC(=O)C2)c(OC(C)C)c1 (centres undefined) | 8.98% (inactive) |  |
| CC(OC1OCCN(Cc2n[nH]c(=O)[nH]2)C1c1ccc(F)cc1)c1cc(C(F)(F)F)cc(C(F)(F)F)c1 (centres undefined) |  | 44.7 µM (active) |
| CC(C)[C@@H](c1ccc(C(F)(F)F)cc1CN(Cc1cc(C(F)(F)F)cc(C(F)(F)F)c1)c1nnn(C)n1)N1CCC(C(=O)O)CC1 |  | 3.16 µM (active) |
| C=C(C=O)[C@]1(O)C[C@@]2(C)C(=CC1=O)C=C[C@H](OC(=O)/C=C/C=C/[C@H](C)CC)[C@@H]2C |  | 8.91 µM (active) |
| C=C[C@@]1(C)CCC2C(=CCC3[C@]2(C)CCC[C@@]3(C)C(=O)O)C1 (some centres undefined) |  | 22.4 µM (active) |
| CC[C@H](C)/C=C(C)/C=C/C1=CC2=CC(=O)[C@]3(C)OC(=O)[C@@H](C(C)=O)[C@@H]3C2=CO1 |  | 10 µM (active) |
| O=C(N[C@H]1CCN(C(=O)c2cc(C(F)(F)F)cc(C(F)(F)F)c2)[C@H](Cc2ccc(Cl)cc2)C1)c1ccnc2ccccc12 | 10.4% [at 57.1 µM] (inactive) |  |
| C=CC(C)(C)c1[nH]c2ccccc2c1C[C@@H]1NC(=O)[C@H](C)NC1=O | -15.9% (inactive) |  |
| CC12CCC3C1C(c1c(cc(O)c(C(=O)c4ccccc4)c1O)O2)C3(C)C (centres undefined) |  | 8.91 µM (active) |
| C=C(C(=O)O)[C@@H]1CC=C(CCC(C)=O)[C@@H](C)CC1 |  | 56.2 µM (active) |
| COc1ccc2nc3n[nH]c(C)c3c(NCCOCCO)c2c1 | 11.9% (inactive) |  |
| CN(C)CCC(CSc1ccccc1)Nc1ccc(S(=O)(=O)NC(=O)c2ccc(N3CCN(Cc4ccccc4-c4ccc(Cl)cc4)CC3)cc2)cc1[N+](=O)[O-] (centres undefined) |  | 7.94 µM (active) |
| Cc1c(F)ccc(C(=O)Nc2cc([N+](=O)[O-])ccc2N2CCN(C)CC2)c1Cl | 10.6% (inactive) |  |
